This is a sample that favours compounds with a hit; in the whole collection about 3.9% have one here.
Anthrax LF inh2 = inhibitors of Bacillus anthracis lethal factor protease | P15917 | multiplex microsphere protease cleavage assay, LF | inhibition, % at 10 µM | 360,000 tested, 0.12% active; also: plate controls were buffer without enzyme for full effect and enzyme alone for no effect
Target sequence (P15917 whole entry, looked up): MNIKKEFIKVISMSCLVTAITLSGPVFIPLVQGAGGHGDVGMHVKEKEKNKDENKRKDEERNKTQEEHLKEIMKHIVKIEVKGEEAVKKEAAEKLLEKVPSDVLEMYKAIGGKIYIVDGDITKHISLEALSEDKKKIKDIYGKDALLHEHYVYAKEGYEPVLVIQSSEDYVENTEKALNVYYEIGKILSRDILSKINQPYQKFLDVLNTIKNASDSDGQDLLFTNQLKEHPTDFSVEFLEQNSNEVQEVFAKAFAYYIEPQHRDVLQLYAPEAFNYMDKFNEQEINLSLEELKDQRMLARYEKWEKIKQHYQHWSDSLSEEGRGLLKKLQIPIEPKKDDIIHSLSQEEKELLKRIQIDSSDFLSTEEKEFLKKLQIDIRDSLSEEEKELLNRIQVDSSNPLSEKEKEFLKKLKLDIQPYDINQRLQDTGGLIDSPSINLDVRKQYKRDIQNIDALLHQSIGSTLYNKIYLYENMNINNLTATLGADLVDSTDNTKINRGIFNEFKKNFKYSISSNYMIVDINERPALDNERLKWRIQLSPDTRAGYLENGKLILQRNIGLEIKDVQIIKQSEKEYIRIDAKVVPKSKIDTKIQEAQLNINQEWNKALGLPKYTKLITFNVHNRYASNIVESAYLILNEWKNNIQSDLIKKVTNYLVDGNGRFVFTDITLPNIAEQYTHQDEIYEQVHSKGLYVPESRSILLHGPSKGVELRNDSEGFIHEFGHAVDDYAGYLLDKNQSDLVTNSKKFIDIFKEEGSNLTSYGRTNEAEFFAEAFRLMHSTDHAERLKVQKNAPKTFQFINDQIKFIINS
3CLpro inhibitor = SARS-CoV 3CLpro protease inhibition. 290,000 tested, 0.14% active. AID 1706. inhibition, % at 6 µM. P0C6X7. recombinant SARS-CoV 3CLpro, quenched FRET peptide cleavage; in the data active = inhibition above about 12%
BoNT A protease = BoNT A light chain protease inhibition. multiplex microsphere protease substrate cleavage, flow cytometry. inhibition, % at 10 µM. 360,000 tested, 0.17% active. AID 588499; also: plate controls were buffer without enzyme for full effect and enzyme alone for no effect
BoNT-F LC inh = blocks Botulinum neurotoxin F light chain protease; inhibition, % at 10 µM; AID 588497; 360,000 tested, 0.22% active; Multiplex microsphere protease cleavage assay, flow cytometry; in the data active = inhibition above about 35%, passing the limit was not always enough; inconclusive = no clear call, values can overlap the other calls; also: plate controls were buffer without enzyme for full effect and enzyme alone for no effect
Bead autofluor = counter-screen for toxin protease inhibitors: compound fluorescence. compound autofluorescence counterscreen, microsphere flow cytometry; hits give high values. fluorescence intensity (no concentration beside the values). 360,000 tested, 3.1% active; in the data active = fluorescence intensity above about 16000; inconclusive = no clear call, values can overlap the other calls
CCHF vOTU inh = blocks the CCHF virus ovarian tumor domain protease; inhibition, % at 11.5 µM; CCHFV vOTU protease, Pep-AMC fluorescence; 370,000 tested, 0.55% active; in the data active = inhibition above about 30%; also: 0% = vehicle wells with enzyme and 100% = no enzyme wells
An asterisk follows results filed as active; u = inconclusive; x = no result shown. Rule as the data show it, unless noted: active = inhibition above about 30%; inconclusive = no clear call, values can overlap the other calls; inactive = below that.

SMILES	Anthrax LF inh2	3CLpro inhibitor	BoNT A protease	BoNT-F LC inh	Bead autofluor	CCHF vOTU inh
Cc1ccccc1OCC(=O)Nc1ccc(N2CCN(C(=O)c3ccco3)CC2)cc1	0	6	1	4	5705	3
C/C=C/C(=O)N1CCC(C(=O)NCC2COc3ccccc3O2)CC1 (centres undefined)	x	x	x	x	x	-7
Fc1ccc(COc2ccccc2CNCc2ccncc2)cc1	-3	0	-1	-21	2435	9
Cc1c(Cl)c(C(=O)NC2C3CC4CC(C3)CC2C4)nn1C (centres undefined)	-5	0	u	0	21785*	11
COc1ccc(C(=O)N(C)[C@H]2C[C@H]3c4[nH]c5cccc(-c6ccccc6)c5c4CCN3C[C@H]2[C@H](C)O)cc1	x	x	x	x	x	4
CCN(CC)CCC(O)(c1ccccc1)C1CCCCC1 (centres undefined)	-209	1	-226	u	60438*	-5
CCN(CC)CC(=O)n1c2c(c3ccccc31)CCCC2	0	4	0	-6	2890	0
COc1ccc(C2C3=C(CC(C)(C)CC3=O)Oc3ncn(CC(C)C)c(=N)c32)cc1 (centres undefined)	0	2	-1	-1	3290	15
COC(=O)[C@]12C[C@H](CC(=O)NCCCN3CCCC3=O)C(=O)N(CCC3=CCCCC3)C1=C[C@H](C(C)C)O[C@@H]2C1CC1	x	x	x	x	x	1
Cc1ccc(CN(C)C(=O)c2ccccc2Oc2ccccc2)o1	-2	4	3	5	21202*	2
CC(=NCC1CCCO1)c1c(O)n(C2CCCCC2)c(=O)[nH]c1=O (centres undefined)	-2	-1	0	2	5954	2
CC(=O)Nc1ccc(C(=O)CSc2nc3ccccc3n2CC(=O)N2CCCC2)cc1	-1	-6	0	-4	16357*	2
C=CCNc1ncnc2c1cnn2-c1ccc(OC)cc1	-4	-1	0	0	16362*	10
COc1ccc(NC(=O)N(Cc2ccc3c(c2)OCO3)C2CC(=O)N(c3ccc(OC)cc3)C2=O)cc1 (centres undefined)	-8	-2	-2	-4	8367	-8
COC(=O)c1ccc(C(=O)OC)c(NS(C)(=O)=O)c1	-2	-1	1	0	23033*	-14
COc1c(C)cc(Br)cc1C(=O)O	-5	0	0	-2	22363*	8
Cc1cc(=O)[nH]c(SCCCOc2ccc3c(c2)CCC3)n1	3	-1	0	-1	23738*	9
O=C(NCc1cccs1)N[C@@H](Cc1ccccc1)C(=O)O	2	-8	1	3	10498	10
CCc1nnc(NS(=O)(=O)c2ccc(NC(=O)c3cccc([N+](=O)[O-])c3)cc2)s1	-1	0	-1	-1	5620	15
O=C(C1CCN(S(=O)(=O)c2ccccc2F)CC1)N1CCN(Cc2ccc3c(c2)OCO3)CC1	-3	x	0	1	3031	-4
COC(=O)c1ccccc1NC(=O)Nc1cc(C)ccn1	-1	-4	0	0	2026	-4
Cc1noc(C)c1CSc1nc2ccccc2c(=O)n1-c1ccc(Cl)cc1	0	-3	u	4	22121*	1
CCOc1ccc(N(C(C)C(=O)N2CCCCCC2)S(C)(=O)=O)cc1 (centres undefined)	-1	3	-1	0	3882	-2
NC(=O)c1c(NC(=O)C(=O)N2CCOCC2)sc2c1CCC2	3	0	1	-3	4151	4
CCc1ccc2c(COC(=O)C3CC(=O)N(CCc4ccccc4)C3)cc(=O)oc2c1 (centres undefined)	2	x	4	-6	5138	6
SMILES	Anthrax LF inh2	3CLpro inhibitor	BoNT A protease	BoNT-F LC inh	Bead autofluor	CCHF vOTU inh
Cc1nn(-c2cc(N3CCCCC3)ccc2N)c(=O)c2ccccc12	0	0	u	0	20582*	-11
COc1ccccc1OC(C)C(=O)O (centres undefined)	0	1	1	1	20529*	-12
c1ccc(-c2oc3ncnc(NCCCN4CCOCC4)c3c2-c2ccccc2)cc1	-4	2	-3	-6	26085*	-15
Cc1ccc(NCc2ccccc2O)cc1	-1	-1	0	-5	10396	-5
COCCOC1CCN(C(=O)c2cc(COc3ccc(-n4cncn4)cc3)on2)CC1	3	-2	0	-2	5450	0
O=C(NNc1ccccn1)C(=O)NNS(=O)(=O)c1ccc(Cl)cc1	0	-5	-1	0	23954*	-4
CS(=O)(=O)N1CCN(C/C=C/c2ccccc2)CC1	2	2	1	5	3708	-4
O=S(=O)(c1ccc(NC(=S)N/N=C/c2c3ccccc3cc3ccccc23)cc1)N1CCOCC1	14	-3	33*	2	3214	11
COc1ccc(-c2sc(NC(=O)c3ccc(C)cc3)nc2-c2ccc([N+](=O)[O-])cc2)cc1	27	-1	19	12	3382	2
CCCNS(=O)(=O)c1cccc(C(=O)NC2CCCc3ccccc32)c1 (centres undefined)	-1	2	1	3	22288*	-1
C(=N\c1nc2ccccc2[nH]1)/c1cccs1	-2	1	u	-2	23619*	-3
CCCCN(C(=O)CSCC(=O)Nc1cccc(C)c1)c1c(N)n(CCCC)c(=O)[nH]c1=O	u	x	4	8	u	-2
COc1cccc(OC)c1NC(=O)Cn1nc(-c2ccc3c(c2)OCCO3)ccc1=O	-6	2	-1	-2	5433	-3
CN(CC(=O)Nc1ccccc1C(=O)N1CCCC1)S(=O)(=O)c1ccc(Br)cc1	0	2	-2	-3	24180*	-6
CCn1c(SCC(=O)Nc2ccccc2C(=O)OC)nnc1-c1ccc(N)cc1	1	3	0	-2	23878*	7
C[C@@H]1CN([C@@H](C)CO)C(=O)CCCn2cc(nn2)CO[C@H]1CN(C)C(=O)C1CCCCC1	x	x	x	x	x	-7
O=C(O)c1ccccc1C(=O)Nc1cccc([N+](=O)[O-])c1	-7	-4	-11	u	5997	-10
CN(C)S(=O)(=O)c1ccc(C(=O)Nc2ccccc2F)cc1	-2	3	-1	1	16551*	x
Clc1cccc(OCc2nnc(-c3ccccc3Br)o2)c1	3	-4	1	-6	3487	13
O=C(c1ccc(F)cc1)C1CCN(C(=O)NCc2ccccc2)CC1	0	-3	-1	-1	24106*	-2
O=C(Cn1cc(C(F)(F)F)ccc1=O)NCc1ccc(F)cc1	-1	-3	1	1	5321	17
CC1(C)CC(=O)c2c(O)cc(O)cc2O1	-5	4	0	-3	22477*	9
COc1cccc(CN2CCN(Cc3ccccc3C(F)(F)F)CC2)c1	-8	2	-1	5	3154	0
